# Results: PubChem BioAssay AID1159580 (chemical genetic matrix, 2015)
# Hit rate of the full screen: of about 5,500 compounds, about 2,000 (36%) were called active. Inconclusive results (about 18%) are left out. Cut-off read from the data, not from the text of the source: active = normalized growth mostly below about 0.91 (no sharp cut-off); inconclusive = no clear call, values can overlap the other calls; inactive = mostly above about 0.92. This is one part of the list.
# Assay: chemical genetic growth profiling, strain panel (AID 1159580);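 note: tested at 20 µM; growth read once vehicle control cultures reached saturation at 30 °C; 1 = growth at the plate median or of vehicle wells; lower values mean less growth of the strain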
# Details: S. cerevisiae deletion strains, growth OD
compound,measurement,setting,value
CCC(C)COC(=O)/C=C/c1ccc(N=Cc2ccc(OC)cc2)cc1 (stereo unspecified),normalized growth,"locus YAR019C, strain CDC15, hits give low values",0.961 (inactive)
same,normalized growth,"locus YBL105C, strain PKC1, hits give low values",0.968 (inactive)
same,normalized growth,"locus YBR135W, strain CKS1, hits give low values",0.969 (inactive)
same,normalized growth,"locus YBR136W, strain MEC1, hits give low values",0.969 (inactive)
same,normalized growth,"locus YBR160W, strain CDC28, hits give low values",0.978 (inactive)
same,normalized growth,"locus YDL017W, strain CDC7, hits give low values",0.98 (inactive)
same,normalized growth,"locus YDL028C, strain MPS1, hits give low values",0.984 (inactive)
same,normalized growth,"locus YDL101C, strain DUN1, hits give low values",0.948 (inactive)
same,normalized growth,"locus YDL108W, strain KIN28, hits give low values",0.965 (inactive)
same,normalized growth,"locus YDL132W, strain cdc53, hits give low values",0.958 (inactive)
same,normalized growth,"locus YDL214C, strain PRR2, hits give low values",0.845 (inactive)
same,normalized growth,"locus YDR052C, strain DBF4, hits give low values",0.969 (inactive)
same,normalized growth,"locus YDR054C, strain cdc34, hits give low values",0.964 (inactive)
same,normalized growth,"locus YDR226W, strain ADK1, hits give low values",0.955 (inactive)
same,normalized growth,"locus YDR477W, strain SNF1, hits give low values",0.842 (inactive)
same,normalized growth,"locus YER123W, strain YCK3, hits give low values",0.743 (inactive)
same,normalized growth,"locus YER133W, strain GLC7, hits give low values",0.804 (inactive)
same,normalized growth,"locus YFL009W, strain cdc4, hits give low values",0.972 (inactive)
same,normalized growth,"locus YFL029C, strain CAK1, hits give low values",0.962 (inactive)
same,normalized growth,"locus YFR003C, strain YPI1, hits give low values",0.968 (inactive)
same,normalized growth,"locus YFR019W, strain FAB1, hits give low values",0.843 (inactive)
same,normalized growth,"locus YFR028C, strain CDC14, hits give low values",0.952 (inactive)
same,normalized growth,"locus YGR040W, strain KSS1, hits give low values",0.811 (inactive)
same,normalized growth,"locus YGR052W, strain FMP48, hits give low values",0.779 (inactive)
same,normalized growth,"locus YGR092W, strain DBF2, hits give low values",0.646 (inactive)
same,normalized growth,"locus YHR030C, strain SLT2, hits give low values",0.531 (active)
same,normalized growth,"locus YHR079C, strain IRE1, hits give low values",0.814 (inactive)
same,normalized growth,"locus YHR082C, strain KSP1, hits give low values",0.852 (inactive)
same,normalized growth,"locus YHR205W, strain SCH9, hits give low values",0.662 (inactive)
same,normalized growth,"locus YIL147C, strain SLN1, hits give low values",0.965 (inactive)
same,normalized growth,"locus YJL095W, strain BCK1, hits give low values",0.474 (active)
same,normalized growth,"locus YJL128C, strain PBS2, hits give low values",0.921 (inactive)
same,normalized growth,"locus YJL157C, strain FAR1, hits give low values",0.864 (inactive)
same,normalized growth,"locus YJR016C, strain ILV3, hits give low values",0.963 (inactive)
same,normalized growth,"locus YJR066W, strain TOR1 (second series), hits give low values",0.241 (active)
same,normalized growth,"locus YJR066W, strain TOR1, hits give low values",0.794 (inactive)
same,normalized growth,"locus YKL048C, strain ELM1, hits give low values",0.805 (inactive)
same,normalized growth,"locus YKL067W, strain YNK1, hits give low values",0.873 (inactive)
same,normalized growth,"locus YKL101W, strain HSL1, hits give low values",0.831 (inactive)
same,normalized growth,"locus YKL193C, strain SDS22, hits give low values",0.962 (inactive)
same,normalized growth,"locus YKL203C, strain TOR2, hits give low values",0.826 (inactive)
same,normalized growth,"locus YLR113W, strain HOG1, hits give low values",0.696 (active)
same,normalized growth,"locus YLR133W, strain CKI1, hits give low values",0.825 (inactive)
same,normalized growth,"locus YLR403W, strain SFP1, hits give low values",0.742 (inactive)
same,normalized growth,"locus YML070W, strain DAK1, hits give low values",0.814 (inactive)
same,normalized growth,"locus YMR001C, strain CDC5, hits give low values",0.964 (inactive)
same,normalized growth,"locus YMR205C, strain PFK2 (second series), hits give low values",0.861 (inactive)
same,normalized growth,"locus YMR277W, strain FCP1, hits give low values",0.966 (inactive)
same,normalized growth,"locus YNL006W, strain LST8, hits give low values",0.972 (inactive)
same,normalized growth,"locus YNL020C, strain ARK1, hits give low values",0.836 (inactive)
same,normalized growth,"locus YNL161W, strain CBK1, hits give low values",0.97 (inactive)
same,normalized growth,"locus YNL183C, strain NPR1, hits give low values",0.795 (inactive)
same,normalized growth,"locus YNL207W, strain RIO2, hits give low values",0.947 (inactive)
same,normalized growth,"locus YNL222W, strain SSU72, hits give low values",0.972 (inactive)
same,normalized growth,"locus YNL307C, strain MCK1 (second series), hits give low values",0.783 (inactive)
same,normalized growth,"locus YOL078W, strain AVO1, hits give low values",0.958 (inactive)
same,normalized growth,"locus YOL136C, strain PFK27, hits give low values",0.755 (inactive)
same,normalized growth,"locus YOR061W, strain CKA2, hits give low values",0.803 (inactive)
same,normalized growth,"locus YOR119C, strain RIO1, hits give low values",0.816 (inactive)
same,normalized growth,"locus YOR231W, strain MKK1, hits give low values",0.785 (inactive)
same,normalized growth,"locus YOR329C, strain SCD5, hits give low values",0.975 (inactive)
same,normalized growth,"locus YPL031C, strain PHO85, hits give low values",0.819 (inactive)
same,normalized growth,"locus YPL153C, strain RAD53, hits give low values",0.83 (inactive)
same,normalized growth,"locus YPL204W, strain HRR25, hits give low values",0.719 (inactive)
same,normalized growth,"locus YPL209C, strain IPL1, hits give low values",0.959 (inactive)
same,normalized growth,"locus YPL256C, strain CLN2, hits give low values",0.798 (active)
same,normalized growth,"locus YPR025C, strain CCL1, hits give low values",0.968 (inactive)
same,normalized growth,"locus YPR106W, strain ISR1, hits give low values",0.951 (inactive)
same,normalized growth,"locus YPR111W, strain DBF20, hits give low values",0.944 (inactive)
same,normalized growth,"strain NNK1, hits give low values",0.941 (inactive)
same,normalized growth,"strain TSCII, hits give low values",0.95 (inactive)
